KCNQ2 inh: KCNQ2 (rat) channel inhibition; O88943; CHO-K1 KCNQ2, FluxOR thallium flux, 20 min; hits give low values; B-score at 10 µM; AID 2156; hit rate 1.1% among 310,000;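 active = fluorescence ratio B-score at most minus 3 library SDs, with starting brightness B-score within 2 library SDs, cut at about -5.5 in these data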
KCNQ2 pot: KCNQ2 (rat) channel potentiation. CHO-K1 KCNQ2, FluxOR thallium flux fluorescence; hits give high values. O88943. hit rate 0.54% among 310,000. B-score at 10 µM;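 active = fluorescence ratio B-score at least 3 SD of library B-scores, with initial fluorescence B-score within 3 of them, cut at about 5.3 in these data; same plate scores as AID 2156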;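 also: B-score of peak minus minimum over baseline fluorescence ratio after K+ and Tl+ stimulus; positive B-score means potentiation of KCNQ2 with more thallium influx and brighter signal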
Kir21 confirm: confirmation of mouse Kir2.1 potassium channel inhibitors; shares compounds with KCNQ2 pot; Kir2.1-expressing cells, FluxOR thallium flux fluorescence; hits give low values; Tl flux remaining, % of negative control (hits give low values), % at 10 µM; hit rate 41% among 2,300;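 active = Primary-screen hit whose thallium flux fell at least 3 control SD below untreated wells in both duplicates, with normal baseline fluorescence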;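 also: 0% = blank wells without stimulus and 100% = stimulated no-compound controls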
HEK293 Tl flux: counter-screen for Kir2.1 inhibitors: effect in parental HEK293 cells; hit rate 19% among 2,300; shares compounds with KCNQ2 pot; FluxOR thallium flux fluorescence; 0% = unstimulated blank wells; FluxOR signal as % of negative control (100 = no effect), % at 10 µM; AID 2105;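 active = dye signal at least 3 control SD above or below untreated wells in both duplicates, raw fluorescence within 3, either direction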;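 also: percent is based on the flux ratio of peak minus minimum fluorescence over baseline F0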
CHO-K1 Tl ctr: parental CHO-K1 activity in KCNQ2 potentiator counter-screen; parental CHO-K1 cells, FluxOR thallium flux fluorescence; zero = vehicle mean+3SD, 100% = vehicle-minus-blank window; AID 2282; activity increase over 3SD of controls, % at 10 µM; hit rate 43% among 1,200; shares compounds with KCNQ2 pot;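 active = signal rise of at least 3 SD above the untreated control mean, in both duplicate wells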;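 also: counter screen of KCNQ2 potentiator hits so any rise reflects channel-independent effects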
KCNQ1 pot spec: human KCNQ1 counter-target activity of KCNQ2 potentiators | CHO KCNQ1 stable, FluxOR thallium flux fluorescence; beyond 3SD, as % of vehicle-control signal | AID 2283 | activation over 3SD threshold, % at 10 µM | hit rate 28% among 1,200 | shares compounds with KCNQ2 pot;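 active = fluorescence ratio rise of at least 3 SD of vehicle wells above their mean, in both replicate wells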;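 also: 0% = vehicle mean plus 3 SD and 100% = vehicle minus unstimulated blank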
KCNQ2 pot conf: confirmation of rat KCNQ2 potassium channel potentiators | hit rate 68% among 1,200 | potentiation, less the hit threshold, % at 10 µM | shares compounds with KCNQ2 pot | CHO-KCNQ2 cells, FluxOR thallium flux fluorescence;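 active = fluorescence ratio rising 3 SD or more over the vehicle control mean in both replicates, plus primary screen hit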;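 also: peak minus minimum thallium fluorescence divided by baseline after K/Tl stimulus; 0% = vehicle mean plus 3 SD and 100% = vehicle minus unstimulated blank difference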
Kir2-1 sel: mouse Kir2.1 off-target activity of KCNQ2 potentiators | shares compounds with KCNQ2 pot | HEK293 Kir2.1, FluxOR thallium flux fluorescence | activity over 3SD threshold, % at 10 µM | hit rate 2% among 1,200 | AID 2345;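 active = fluorescence ratio rise of at least 3 SD above the vehicle-control mean, seen in both replicates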;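 also: 0% = vehicle mean plus 3 SD and 100% = vehicle minus no-stimulus blank window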
KCNQ2 W236L pot: potentiates the retigabine-insensitive rat KCNQ2 W236L mutant channel; shares compounds with KCNQ2 pot; CHO KCNQ2-W236L, automated patch clamp current; current increase over 3SD of negative controls (%), hits give high values, % at 25 µM; hit rate 10% among 940; AID 2558;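 active = current increase at least 3 SD of the untreated controls above them in both duplicate recordings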
Target sequence (O88943 whole entry W236L, looked up): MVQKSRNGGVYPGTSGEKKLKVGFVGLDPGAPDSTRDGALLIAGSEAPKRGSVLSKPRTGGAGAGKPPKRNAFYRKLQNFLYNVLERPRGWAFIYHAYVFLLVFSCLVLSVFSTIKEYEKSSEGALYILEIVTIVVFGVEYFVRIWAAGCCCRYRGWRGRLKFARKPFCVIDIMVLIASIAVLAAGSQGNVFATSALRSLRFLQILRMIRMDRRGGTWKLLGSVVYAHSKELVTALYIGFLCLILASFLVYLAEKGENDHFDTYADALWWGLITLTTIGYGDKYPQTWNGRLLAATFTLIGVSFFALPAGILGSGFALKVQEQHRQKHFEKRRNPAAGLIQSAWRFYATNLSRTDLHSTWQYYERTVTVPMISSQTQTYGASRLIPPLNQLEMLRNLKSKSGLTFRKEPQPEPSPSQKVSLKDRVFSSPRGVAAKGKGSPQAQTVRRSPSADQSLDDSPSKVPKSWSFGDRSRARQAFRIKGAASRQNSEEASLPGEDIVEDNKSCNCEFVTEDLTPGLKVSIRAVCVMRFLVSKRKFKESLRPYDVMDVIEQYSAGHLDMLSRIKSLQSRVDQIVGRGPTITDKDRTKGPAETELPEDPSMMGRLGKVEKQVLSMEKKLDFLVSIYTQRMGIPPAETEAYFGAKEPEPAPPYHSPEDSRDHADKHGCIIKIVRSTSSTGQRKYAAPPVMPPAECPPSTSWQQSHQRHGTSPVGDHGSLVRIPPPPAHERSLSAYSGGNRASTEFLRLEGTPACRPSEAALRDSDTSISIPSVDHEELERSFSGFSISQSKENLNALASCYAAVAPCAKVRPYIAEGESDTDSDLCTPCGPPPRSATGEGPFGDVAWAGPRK
The depositor's hits bear a star; i = inactive; nt = not tested or not shown. A selection: hits, their analogues and other compounds. The true share with any hit is near 1.6%.

SMILES	KCNQ2 inh	KCNQ2 pot	Kir21 confirm	HEK293 Tl flux	others
CCn1c(SCC(=O)NNC(=O)c2ccc(C)cc2)nnc1C1CC1	i	1.4	nt	nt
CCOc1ccc(CCNC(=O)c2cccc(S(=O)(=O)N3CCCCC3)c2)cc1OCC	i	nt	nt	nt
COc1ccccc1C(=O)NCCCNC(=O)c1ccccn1	i	nt	nt	nt
O=C(CSC1=NS(=O)(=O)c2cc(F)ccc2N1)Nc1ccccc1	i	nt	nt	nt
O=C(/C=C/c1ccc([N+](=O)[O-])cc1)/C=C/c1ccco1	-6.1*	-6.1	i	i
Cc1ccc(CNC(=O)NC2CCCCC2)cc1	i	5.1	nt	nt
CC(C)OC(=O)c1cc2c(ccn2C)n1CC(=O)N1CCC(Cc2ccccc2)CC1	i	9.9*	i	i	CHO-K1 Tl ctr=40*;KCNQ1 pot spec=70*;KCNQ2 pot conf=7.1*;Kir2-1 sel=-20;KCNQ2 W236L pot=i
Cn1c(-c2ccccc2)cnc1NCc1ccccc1	i	nt	nt	nt
Cc1ccc(S(=O)(=O)NCCSCc2ccccc2)cc1	i	nt	64%*	i
CCn1cc(/C=C(\NC(=O)c2ccccc2)C(=O)NCCCN2CCOCC2)c2ccccc21	i	nt	nt	nt
COc1ccccc1CN1CCN(S(=O)(=O)c2ccc(C)cc2)CC1	i	nt	nt	nt
Cc1ccc(NC(=O)NCCSc2ccc(C)cc2)cc1	i	5.5*	i	i	CHO-K1 Tl ctr=-4;KCNQ1 pot spec=48*;KCNQ2 pot conf=-4;Kir2-1 sel=-26
O=C(CCCN1CCOCC1)c1ccc2c(c1)OCCO2	i	0.39	nt	nt
CC1=C(n2nnc([N+](=O)[O-])n2)C(c2cccnc2)C(C#N)=C(N)O1 (centres undefined)	i	0.57	nt	nt
CCOc1ccc(Cl)cc1CNCCCSc1nc(C)cc(C)n1	i	0.03	52%*	i
Cc1cc(C)c(S(=O)(=O)N2CCCc3ccccc32)c(C)c1	i	nt	nt	nt
O=C(O)CCCC(=O)N1CCOCCOCCOCCOCC1	i	0.03	nt	nt
CC(=O)c1ccc(NC(=O)COC(=O)c2ccccc2Nc2ccccc2)cc1	i	nt	nt	nt
COc1ccc(CNC(=O)Cn2cc3c(n2)CCCCC3)cc1	i	0.78	nt	nt
NS(=O)(=O)c1ccc(CCNC(=O)c2ccc[nH]c2=S)cc1	i	0.06	nt	nt
COC(=O)C1(O)CC(CC(C)C)=NN1C(=O)c1ccccc1 (centres undefined)	i	8.8*	i	i	CHO-K1 Tl ctr=8.6*;KCNQ1 pot spec=-10;KCNQ2 pot conf=23*;Kir2-1 sel=-42;KCNQ2 W236L pot=i
CCOc1ccccc1N1CC(C(=O)N(CC)CC(=O)Nc2ccc3c(c2)OCCO3)CC1=O (centres undefined)	i	nt	nt	nt
Cc1cc(C)c2cc(C#N)c(N3CCCN(C(=S)NCCCN(C)C)CC3)nc2c1	i	nt	50%*	i
COc1ccc(OCC(O)Cn2c(=N)n(Cc3ccccc3)c3ccccc32)cc1 (centres undefined)	i	nt	46%*	i
Cc1ccc(CC(=O)NC(C)CCc2ccccc2)cc1 (centres undefined)	i	nt	nt	nt
SMILES	KCNQ2 inh	KCNQ2 pot	Kir21 confirm	HEK293 Tl flux	others
N#Cc1cc2cc3c(cc2nc1NCCNC(=S)NCCCN1CCOCC1)OCO3	i	nt	nt	nt
O=C(c1ccc(Br)cc1)N(Cc1nc2ccccc2c(=O)[nH]1)C1CCCC1	i	nt	nt	nt
COC1(OC)N=C(N)C2(C#N)C(c3ccc(F)cc3)C12C#N (centres undefined)	i	1.8	nt	nt
CCOC(=O)/C=C1/N(C)c2ccccc2C1(C)C	i	1.9	nt	nt
COc1ccccc1N1CCN(/N=C\c2ccccc2)CC1	i	nt	nt	nt
CCn1cc(S(=O)(=O)NC(C)c2cc(OC)ccc2OC)cn1 (centres undefined)	i	nt	nt	nt
CCN(CC)CCCN(C(=O)c1ccco1)c1nc(-c2ccc(Cl)cc2)cs1	i	nt	51%*	i
Nc1cc(N)nc(CS)n1	i	0.08	nt	nt
CCOC(=O)c1[nH]ncc1CN1CCCC(C(=O)c2ccc(C(C)(C)C)cc2)C1 (centres undefined)	i	nt	nt	nt
OC(COc1ccc(Br)cc1)CN1CCC(Cc2ccccc2)CC1 (centres undefined)	i	nt	nt	nt
COc1cccc2c1cc1c(=O)n(CC(=O)N3CCC(C)CC3)nc(C)n12	i	nt	nt	nt
COc1ccccc1CN=C1Nc2ccccc2CS1	i	nt	58%*	i
O=C(c1ccc2ccccc2c1)N1CCN(c2ccc([N+](=O)[O-])c(N3CCOCC3)c2)CC1	i	nt	nt	nt
Cc1cccc(C)c1NC(=O)c1nc(S(=O)(=O)Cc2ccccc2)ncc1Cl	i	nt	nt	nt
O=C(Nc1ccccc1)c1cc(S(=O)(=O)N2CCSCC2)ccc1Cl	i	nt	nt	nt
O=c1[nH]c(C(Cl)(Cl)Cl)nc2ccc3ccccc3c12	i	6.6*	i	174%*	CHO-K1 Tl ctr=-18;KCNQ1 pot spec=38*;KCNQ2 pot conf=5.6*;Kir2-1 sel=-19;KCNQ2 W236L pot=i
COc1ccc(C)cc1Nc1n[n+](-c2ccccc2)c(-c2ccc(OC)c(OC)c2OC)s1	i	nt	nt	nt
S=c1[nH]nc(-c2ccco2)n1/N=C/C(Cl)=C/c1ccccc1	i	7.2*	i	129%*	CHO-K1 Tl ctr=-21;KCNQ1 pot spec=-16;KCNQ2 pot conf=-3;Kir2-1 sel=-36;KCNQ2 W236L pot=i
CCOC(=O)c1c(NS(C)(=O)=O)sc2c1CCC(C)C2 (centres undefined)	i	2.2	i	178%*
O=C(Oc1ccc(C(=S)N2CCOCC2)cc1Cl)c1ccccc1F	i	nt	69%*	i
CCOc1ccc(NC(=O)CC2S/C(=N/N=C3CCCCCC3)NC2=O)cc1 (centres undefined)	i	nt	nt	nt
C=CCNC(=O)C(=O)NCC1CCCN1S(=O)(=O)c1cccs1 (centres undefined)	i	0.24	nt	nt
Cc1ccc(NC(=O)C2=C(C(=O)O)CCCC2)cc1Br	i	nt	nt	nt
COc1cccc(CNC(=O)CSCc2cnn(-c3ccccc3)c2-n2cccc2)c1OC	i	nt	nt	nt
S=c1nc(COc2ccccc2)[nH]c2ccccc12	i	20*	i	479%*	CHO-K1 Tl ctr=1.8*;KCNQ1 pot spec=-11;KCNQ2 pot conf=63*;Kir2-1 sel=-15;KCNQ2 W236L pot=i
CC(C)Sc1nc2ccccc2n2cnnc12	i	2.2	nt	nt
COc1ccc(NC(=O)C(c2ccc(OC)cc2)N(C)C(=O)c2cnccn2)cc1 (centres undefined)	i	6.4*	i	i	CHO-K1 Tl ctr=0.6*;KCNQ1 pot spec=-25;KCNQ2 pot conf=24*;Kir2-1 sel=-28;KCNQ2 W236L pot=i
N#CCc1nn(-c2ccc(F)cc2)c(N)c1C#N	i	nt	nt	nt

Screening data as filed in PubChem.
